# PubChem BioAssay (NCATS)
# Where “and” joins values, the source holds several entries; their conditions need not be identical. Equal values may be shown once. Inconclusive results are not listed. Entries that show only a call come without a potency. A number with no mark means an inactive call. Calls of active or inactive are those of the source. Unless noted, the call rests on the fitted dose curve; in most records, active means well fitted curve in the direction sought with a large enough effect; inconclusive means small, poorly fitted or top-dose-only effect, or another doubt; inactive means no such curve, though single readings can be large; an effect the other way counts as inactive or inconclusive.
# Tests used:
# [1] = target: Cellular tumor antigen p53 (Homo sapiens) (UniProt P04637); experiment: Primary qHTS for small molecule compounds that upregulate eGFP-tagged delta133p53alpha (in N-terminal) cells. (AID 2060322); conditions: NCI-H358 eGFP-delta133p53alpha fluorescence, 24 h; activation: hits give high values; further: series mostly up to about 56 µM; nearly all actives have a fitted effect of over 75% in size
# Chain of Cellular tumor antigen p53 (Homo sapiens) (P04637 whole entry, looked up): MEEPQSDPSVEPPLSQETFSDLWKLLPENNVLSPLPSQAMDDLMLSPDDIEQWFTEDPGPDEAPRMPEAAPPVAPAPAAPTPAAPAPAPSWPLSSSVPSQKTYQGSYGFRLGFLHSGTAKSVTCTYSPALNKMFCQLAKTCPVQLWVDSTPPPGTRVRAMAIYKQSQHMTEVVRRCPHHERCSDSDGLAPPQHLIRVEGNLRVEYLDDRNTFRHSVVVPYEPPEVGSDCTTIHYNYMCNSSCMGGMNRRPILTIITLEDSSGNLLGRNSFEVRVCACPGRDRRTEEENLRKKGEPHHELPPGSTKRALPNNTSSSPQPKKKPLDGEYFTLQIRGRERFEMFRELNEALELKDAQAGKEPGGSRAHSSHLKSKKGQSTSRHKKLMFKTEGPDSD
# How it was run: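 NCI-H358 cells pre-induced 24 h with 10 ng/ml doxycycline to express N-terminal eGFP-delta133p53alpha, then dosed 24 h at 37C without doxycycline; fixed, Hoechst-stained, GFP intensity by laser scanning cytometry, normalized to DMSO (0%) and 57.5 uM 5-azacytidine (100%).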
# [2] = target: Cellular tumor antigen p53 (Homo sapiens) (UniProt P04637); experiment: Primary qHTS for small molecule compounds that upregulate eGFP-tagged delta133p53alpha (in C-terminal) cells. (AID 2060324); further: potency means the concentration at half of the fitted maximal effect
# How it was run: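 NCI-H358 cells pre-induced 24 h with 100 ng/ml doxycycline to express delta133p53alpha-eGFP, then dosed in doxycycline-free medium for 24 h at 37C. Fixed, Hoechst-stained; GFP intensity by laser scanning cytometry, normalized to DMSO wells.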
# [3] = target: Aldehyde dehydrogenase, mitochondrial (Homo sapiens) (UniProt P05091); experiment: qHTS for Inhibitors of the Aldehyde Dehydrogenase Family (ALDH2) Confirmatory screens (AID 2061303; active means well fitted inhibition curve with a large enough effect; title and protocol of this record describe different tests; further: nearly all actives have a fitted effect of over 45% in size)
# [4] = qHTS for Inhibitors of the Aldehyde Dehydrogenase Family (ALDH1A2, ALDH1A3, ALDH2, ALDH3A1) (AID 2061307); further: nearly all actives have a fitted effect of over 50% in size
# [5] = target: Retinaldehyde dehydrogenase 3 (Homo sapiens) (UniProt P47895); experiment: qHTS for Inhibitors of the Aldehyde Dehydrogenase Family (ALDH1A3) Confirmatory screens (AID 2061311); further: nearly all actives have a fitted effect of over 60% in size; further: potency means the concentration at half of the fitted maximal effect
# [6] = target: Retinaldehyde dehydrogenase 3 (Homo sapiens) (UniProt P47895); experiment: qHTS for Inhibitors of the Aldehyde Dehydrogenase Family (ALDH1A3) Validation screen (AID 2061312); further: nearly all actives have a fitted effect of over 45% in size
# [7] = target: Retinal dehydrogenase 2 (Homo sapiens) (UniProt O94788); experiment: qHTS for Inhibitors of the Aldehyde Dehydrogenase Family (ALDH1A2) Confirmation screens (AID 2061314); further: nearly all actives have a fitted effect of over 65% in size; further: potency means the concentration at half of the fitted maximal effect
# [8] = target: Aldehyde dehydrogenase 1A1 (Homo sapiens) (UniProt P00352); experiment: qHTS for Inhibitors of the Aldehyde Dehydrogenase Family (ALDH1A1) Confirmatory screens (AID 2061316); further: nearly all actives have a fitted effect of over 65% in size; further: potency means the concentration at half of the fitted maximal effect
# [9] = target: Aldehyde dehydrogenase, mitochondrial (Homo sapiens) (UniProt P05091); experiment: qHTS for Inhibitors of the Aldehyde Dehydrogenase Family (ALDH2) Validation screens (AID 2061302; active means well fitted inhibition curve with a large enough effect; title and protocol of this record describe different tests; further: potency means the concentration at half of the fitted maximal effect)
# [10] = BET inhibitor-based combinations targeting novel dependencies in MECOM-rearranged (r) AML: OCI-AML3 cell line (AID 2202232); conditions: Potency: OCI-AML3 viability; further: nearly all actives have a fitted effect of over 35% in size; further: potency means the concentration at half of the fitted maximal effect
# How it was run: (§1)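 Here, 11-point titrations of each agent were applied to 500 seeded cells and incubated 48 hr; CellTiter-Glo signal, scaled against DMSO and empty wells, was integrated as AUC, then Z-scored within the individual line.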
# [11] = BET inhibitor-based combinations targeting novel dependencies in MECOM-rearranged (r) AML: MV-4-11 cell line (AID 2202233); further: nearly all actives have a fitted effect of over 45% in size; further: potency means the concentration at half of the fitted maximal effect
# How it was run: (§2)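 Normalized to DMSO and empty-well controls, the luminescence data from CellTiter-Glo after 48 hr drug exposure were fitted across 11 concentrations. Reported metrics are area under the dose-response curve and its Z-transformed form.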
# [12] = BET inhibitor-based combinations targeting novel dependencies in MECOM-rearranged (r) AML: HNT-34 cell line (AID 2202234); further: nearly all actives have a fitted effect of over 35% in size; further: potency means the concentration at half of the fitted maximal effect
# How it was run: as §2
# [13] = BET inhibitor-based combinations targeting novel dependencies in MECOM-rearranged (r) AML: UCSD-AML1 cell line (AID 2202235); further: nearly all actives have a fitted effect of over 40% in size; further: potency means the concentration at half of the fitted maximal effect
# How it was run: as §2
# [14] = BET inhibitor-based combinations targeting novel dependencies in MECOM-rearranged (r) AML: AML-191 cell line (AID 2202236; further: nearly all actives have a fitted effect of over 35% in size; further: potency means the concentration at half of the fitted maximal effect)
# How it was run: as §1
# [15] = BET inhibitor-based combinations targeting novel dependencies in MECOM-rearranged (r) AML: AML-194 cell line (AID 2202237; further: nearly all actives have a fitted effect of over 40% in size; further: potency means the concentration at half of the fitted maximal effect)
# How it was run: as §1
# [16] = BET inhibitor-based combinations targeting novel dependencies in MECOM-rearranged (r) AML: SET-2 cell line (AID 2202231); conditions: SET-2 AML cells viability, CellTiter-Glo luminescence, 48 h; viability: hits give low values, series mostly up to about 46 µM; further: nearly all actives have a fitted effect of over 35% in size
# How it was run: as §1
# [17] = target: Retinaldehyde dehydrogenase 3 (Homo sapiens) (UniProt P47895); experiment: qHTS for Inhibitors of the Aldehyde Dehydrogenase Family (ALDH1A3) Primary screen (AID 2061315)
structure (smiles),measurement,setting,value
Cn1c(=O)c2[nH]c(-c3ccc(S(=O)(=O)O)cc3)nc2n(C)c1=O,activation,[1],1.02%
same,Potency,[2],inactive
same,Potency,[3],inactive
same,Potency,[4],inactive
same,Potency,[5],inactive
same,Potency,[6],inactive
same,Potency,[7],inactive
same,Potency,[8],inactive
CCN1CCc2nc(N)oc2CC1,activation,[1],-8.37% and -17.5%
same,Potency,[2],inactive
same,Potency,[9],inactive
same,Potency,[7],inactive
Oc1ccc2ccccc2c1SSc1c(O)ccc2ccccc12,activation,[1],-0.0951%
same,Potency,[2],inactive
same,Potency,[9],14.1 µM (active)
same,Potency,[6],inactive
same,Potency,[10],6.61 µM (active)
same,Potency,[11],16.6 µM (active)
same,Potency,[12],18.6 µM (active)
same,Potency,[13],23.5 µM (active)
same,Potency,[14],20.9 µM (active)
same,Potency,[15],20.9 µM (active)
C[C@@H](N)C1CCC(C(=O)Nc2ccncc2)CC1 (some centres undefined),activation,[1],-43.5% and -9.78%
same,Potency,[2],inactive
same,Potency,[9],inactive
same,viability,[16],110%
same,Potency,[10],inactive
same,Potency,[12],inactive
same,Potency,[13],inactive
same,Potency,[14],inactive
same,Potency,[15],inactive
CC(=O)Oc1ccccc1C(=O)O,activation,[1],23.2% and 81.8% and -5.87%
same,Potency,[2],inactive
same,Potency,[9],inactive
same,Potency,[6],inactive
same,Potency,[11],inactive
same,Potency,[12],inactive
same,Potency,[13],inactive
same,Potency,[14],inactive
same,Potency,[15],inactive
Cc1nc(N=Nc2cc(S(=O)(=O)O)c3cc([N+](=O)[O-])cc(S(=O)(=O)O)c3c2)c(COP(=O)(O)O)c(C=O)c1O,activation,[1],-72.9%
same,Potency,[2],inactive
same,Potency,[3],inactive
same,Potency,[4],inactive
same,Potency,[5],22.5 µM (active)
same,Potency,[6],inactive
same,Potency,[7],inactive
same,Potency,[8],inactive
CC(C)(C)C(=O)Oc1ccc(S(=O)(=O)Nc2ccccc2C(=O)NCC(=O)O)cc1,activation,[1],-5.86% and -2.63% and -11.2%
same,Potency,[2],inactive
same,Potency,[9],inactive
same,viability,[16],111%
same,Potency,[11],inactive
same,Potency,[12],inactive
same,Potency,[13],inactive
same,Potency,[14],inactive
same,Potency,[15],inactive
NC(N)=NC(=O)c1nc(Cl)c(N)nc1N,activation,[1],11.3% and -28.8% and -10.6%
same,Potency,[2],inactive
same,Potency,[9],inactive
same,Potency,[6],inactive
same,Potency,[11],13.5 µM (active)
same,Potency,[13],30.3 µM (active)
Clc1ccc(C(c2ccc(Cl)cc2)n2cc[n+](CC(OCc3ccc(Cl)cc3Cl)c3ccc(Cl)cc3Cl)c2)cc1 (centres undefined),activation,[1],29.4%
same,Potency,[2],inactive
same,Potency,[9],inactive
same,Potency,[6],inactive
same,Potency,[10],5.9 µM (active)
same,Potency,[11],8.33 µM (active)
same,Potency,[12],9.34 µM (active)
same,Potency,[14],18.6 µM (active)
Cc1c(OCC(F)(F)F)ccnc1CS(=O)c1nc2ccccc2[nH]1 (centres undefined),activation,[1],8.47% and 28.3%
same,Potency,[2],inactive
same,Potency,[9],inactive
same,Potency,[12],inactive
same,Potency,[13],inactive
same,Potency,[15],inactive
Cc1cccc(-c2[nH]c(C(C)(C)C)nc2-c2ccc3nccnc3c2)n1,activation,[1],-6.37% and 25.5%
same,Potency,[2],inactive
same,Potency,[9],inactive
same,Potency,[6],inactive
same,Potency,[10],inactive
same,Potency,[13],inactive
NC[C@@H]1O[C@H](C23CC4CC(CC(C4)C2)C3)Cc2c1ccc(O)c2O,activation,[1],44.4%
same,Potency,[9],inactive
Clc1ccc2c(N3CCN(CCCN4CCN(c5ccnc6cc(Cl)ccc56)CC4)CC3)ccnc2c1,activation,[1],26.5%
same,Potency,[2],inactive
same,Potency,[4],inactive
same,viability,[16],76.4%
same,Potency,[10],inactive
same,Potency,[12],inactive
same,Potency,[13],inactive
same,Potency,[14],inactive
same,Potency,[15],inactive
Brc1c(NC2=NCCN2)ccc2nccnc12,activation,[1],-0.565% and -20%
same,Potency,[2],inactive
same,Potency,[4],11.3 µM (active)
same,Potency,[5],5.65 µM (active)
same,Potency,[7],8.96 µM (active)
same,Potency,[8],11.3 µM (active)
O=C1c2c(O)cc(O)cc2OC(c2ccc(O)c(O)c2)C1O (centres undefined),activation,[1],31.8% and -16.9%
same,Potency,[2],inactive
same,Potency,[6],inactive
same,Potency,[10],23.5 µM (active)
same,Potency,[11],18.6 µM (active)
same,outcome,[13],inactive
O=C(Nc1cccc(C(=O)Nc2ccc(S(=O)(=O)O)c3cc(S(=O)(=O)O)cc(S(=O)(=O)O)c23)c1)Nc1cccc(C(=O)Nc2ccc(S(=O)(=O)O)c3cc(S(=O)(=O)O)cc(S(=O)(=O)O)c23)c1,activation,[1],-8.79%
same,Potency,[2],inactive
same,Potency,[6],inactive
S=c1[nH]c(-c2ccccc2)cn1-c1ccccc1,activation,[1],-21.8%
same,Potency,[2],inactive
same,Potency,[6],inactive
N#CC(=C(\N)Sc1ccccc1N)/C(C#N)=C(/N)Sc1ccccc1N,activation,[1],-29.9%
same,Potency,[9],inactive
COc1ccc(NC(=O)/C=C/c2ccc(Cl)cc2)cc1,activation,[1],-18.7%
same,Potency,[2],inactive
same,Potency,[6],inactive
c1ccc(CN2CCC3(CCCc4ccccc43)CC2)cc1,activation,[1],-56.7%
same,Potency,[9],inactive
COc1ccc(/C=C/C(=O)Nc2ccccc2C(=O)O)cc1OC,activation,[1],22.3% and 8.92%
same,Potency,[2],inactive
same,Potency,[17],inactive
same,viability,[16],104%
same,Potency,[10],inactive
same,Potency,[11],inactive
same,Potency,[12],inactive
same,Potency,[13],inactive
same,Potency,[14],inactive
same,Potency,[15],inactive
OCc1ccc(-c2nn(Cc3ccccc3)c3ccccc23)o1,activation,[1],-12.3% and 3.48%
same,Potency,[2],inactive
same,Potency,[10],23.5 µM (active)
same,Potency,[11],5.9 µM (active)
same,Potency,[13],20.9 µM (active)
COc1cc(/C=C(\C#N)C(=O)c2ccc(O)c(O)c2)cc(I)c1O,activation,[1],0.259%
same,Potency,[2],16.9 µM (active)
same,Potency,[4],4 µM (active)
same,Potency,[5],8.96 µM (active)
same,Potency,[7],12.7 µM (active)
